The source of these data is PubChem BioAssay (Tox21).

The nature of assay [1]: qHTS assay to identify small molecule antagonists of the thyroid receptor (TR) signaling pathway - cell viability counter screen (AID 743064). Note: nearly all actives have a fitted effect of over 50% in size. Note: potency is the fitted concentration of half-maximal effect. In short, it runs like this: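 In-well cytotoxicity read by CellTiter-Fluor (30 min, 37 C) following 23.5 h exposure of GH3 cells bearing a TRE-luciferase sensor. Compounds were added alongside 1 nM (final) T3 to drive TR transactivation.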
(In general: qHTS replaces the single test concentration by a dilution series.)

The subject of assay [2] is thyroid hormone receptor (rat, GH3 cells). The experiment in a line: qHTS assay to identify small molecule agonists of the thyroid receptor (TR) signaling pathway (AID 743066; calls by dose curve; note: % is set by controls: 0 for no effect and ±100 for the full control effect).
Assay [3] has as its target Estrogen receptor (Homo sapiens) (UniProt P03372). As to the kind of experiment: qHTS assay to identify small molecule antagonists of the estrogen receptor alpha (ER-alpha) signaling pathway (AID 743069; active = well fitted curve in the direction sought with a large enough effect in the signal ratio in the repeat runs, not every such curve was filed as active; inconclusive = weak or mixed curves, or effect the other way; inactive = no such curve, though single readings can be large or run the other way; the % refers to the signal ratio; note: % is set by controls: 0 for no effect and ±100 for the full control effect). The method, boiled down:
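A 17beta-estradiol challenge was applied right after compound transfer to ER-alpha-UAS-bla HEK293 cells previously kept in charcoal-stripped serum. Plates stood 18 hr at 37C and 5% CO2; fluorescence was read following 2 hr FRET substrate loading at room temperature.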

Assay [4] can be described thus: qHTS assay to identify small molecule antagonists of the estrogen receptor alpha (ER-alpha) signaling pathway - cell viability counter screen (AID 743074; calls by dose curve;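 note: HEK293 cells carrying ER-alpha-UAS-bla reporter stimulated with 17beta-estradiol; nearly all actives have a fitted effect of over 45% in size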; note: potency is the fitted concentration of half-maximal effect).
Assay [5] addresses Estrogen receptor (Homo sapiens) (UniProt P03372). As to the kind of experiment: qHTS assay to identify small molecule agonists of the estrogen receptor alpha (ER-alpha) signaling pathway (AID 743075; calls by dose curve;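 note: HEK293 GripTite cells with ER-alpha and UAS-driven beta-lactamase reporter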; note: potency is the fitted concentration of half-maximal effect; for activation: % is set by controls: 0 for no effect and ±100 for the full control effect).
Assay [6] shares this target. The experiment in a line: qHTS assay to identify small molecule agonists of the estrogen receptor alpha (ER-alpha) signaling pathway using the BG1 cell line (AID 743079). For activation: % is set by controls: 0 for no effect and ±100 for the full control effect. Note: nearly all actives have a fitted effect of over 20% in size. Note: potency is the fitted concentration of half-maximal effect. As to conditions: BG1Luc4E2 cells, ERE-luciferase agonist, 22 h; activation: at 70.3 µM (top of the series).
Assay [7] is described as follows: qHTS assay to identify small molecule antagonists of the estrogen receptor alpha (ER-alpha) signaling pathway using the BG1 cell line (AID 743080; calls by dose curve;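 note: BG1 cells stimulated with 17beta-estradiol alongside compound; nearly all actives have a fitted effect of over 25% in size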; note: potency is the fitted concentration of half-maximal effect). In short, it runs like this:
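BG1Luc4E2, endogenous ER-alpha, 4xERE-luc; 5 d charcoal-stripped FBS, phenol red free; 24 h plating; cpd + 17beta-estradiol 21.5 h, 37 C/5% CO2; CellTiter-Fluor viability 30 min, then ONE-Glo luciferase 30 min RT.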

Assay [8] in a line: qHTS assay to identify small molecule antagonists of the estrogen receptor alpha (ER-alpha) signaling pathway using the BG1 cell line - cell viability counter screen (AID 743081).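 Note: compound given together with 17beta-estradiol as the ER stimulus; nearly all actives have a fitted effect of over 45% in size.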 Note: potency is the fitted concentration of half-maximal effect.
Another assay addresses Aromatase (Homo sapiens) (UniProt P11511). As to the kind of experiment: qHTS assay to identify aromatase inhibitors (AID 743083). Note: nearly all actives have a fitted effect of over 55% in size. Note: potency is the fitted concentration of half-maximal effect.
The nature of assay [9]: qHTS assay to identify small molecule antagonists of the thyroid receptor (TR) signaling pathway (AID 743065). Note: potency is the fitted concentration of half-maximal effect; nearly all actives have a fitted effect of over 55% in size. The method, boiled down:
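GH3.TRE-Luc rat pituitary cells carrying two TR response elements driving luciferase were plated for 4 h, given compound plus 1 nM T3 (final), and incubated 23.5 h at 37 C. ONE-Glo luminescence measured reporter inhibition; CellTiter-Fluor fluorescence tracked cytotoxicity.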

Each structure is given as a SMILES string. Active and inactive are the calls of the source. Unless noted, calls come from the whole dose curve; as a rule, active = well fitted curve in the direction sought with a large enough effect in the repeat runs; inconclusive = weak or mixed curves; inactive = no such curve, though single readings can be large; an effect the other way counts as inactive or inconclusive.

Estrogen receptor (Homo sapiens), sequence (P03372 whole entry, looked up): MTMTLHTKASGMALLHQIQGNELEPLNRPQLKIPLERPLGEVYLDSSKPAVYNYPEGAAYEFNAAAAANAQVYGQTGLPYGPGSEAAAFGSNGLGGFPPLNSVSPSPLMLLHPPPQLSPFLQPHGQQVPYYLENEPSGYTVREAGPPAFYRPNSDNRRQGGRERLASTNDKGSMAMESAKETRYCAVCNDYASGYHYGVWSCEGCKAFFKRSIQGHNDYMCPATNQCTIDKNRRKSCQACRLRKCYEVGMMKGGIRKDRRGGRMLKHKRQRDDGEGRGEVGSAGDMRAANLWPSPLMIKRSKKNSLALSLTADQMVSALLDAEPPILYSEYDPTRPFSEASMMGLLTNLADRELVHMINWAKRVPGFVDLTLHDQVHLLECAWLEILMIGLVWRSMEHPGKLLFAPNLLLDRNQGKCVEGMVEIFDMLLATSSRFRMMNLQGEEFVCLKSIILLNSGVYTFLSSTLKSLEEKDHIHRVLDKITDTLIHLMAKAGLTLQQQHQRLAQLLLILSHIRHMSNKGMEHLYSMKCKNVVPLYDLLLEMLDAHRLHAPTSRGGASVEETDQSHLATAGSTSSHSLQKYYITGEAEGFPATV
Aromatase (Homo sapiens), sequence (P11511 whole entry, looked up): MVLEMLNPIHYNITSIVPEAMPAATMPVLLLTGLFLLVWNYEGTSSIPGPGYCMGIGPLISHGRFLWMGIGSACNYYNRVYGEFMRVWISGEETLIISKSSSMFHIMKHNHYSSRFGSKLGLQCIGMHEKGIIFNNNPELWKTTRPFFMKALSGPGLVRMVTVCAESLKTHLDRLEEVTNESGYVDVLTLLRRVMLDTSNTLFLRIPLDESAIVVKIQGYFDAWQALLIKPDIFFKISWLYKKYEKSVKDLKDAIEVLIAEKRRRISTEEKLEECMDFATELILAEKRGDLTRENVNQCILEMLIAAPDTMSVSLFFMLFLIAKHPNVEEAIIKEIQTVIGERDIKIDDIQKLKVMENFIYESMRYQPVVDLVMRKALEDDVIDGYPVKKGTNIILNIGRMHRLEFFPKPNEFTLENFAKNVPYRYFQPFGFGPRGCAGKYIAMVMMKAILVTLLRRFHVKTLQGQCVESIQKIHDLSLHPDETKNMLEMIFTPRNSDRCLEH

Turning to `CO[C@H]1O[C@@H]2O[C@@]3(C)CC[C@H]4[C@H](C)CC[C@@H]([C@H]1C)[C@@]24OO3`, the Potency result in [1], in assay [2], in assay [3], in assay [4], in assay [5] and in [6] was “inactive” in each case. The Potency entry (in [7]; in assay [8]; in the assay with Aromatase (Homo sapiens)) was “inactive” each time.
Take `CCCCCCCC(=O)CC[C@@H]1[C@@H](C/C=C\CCCC(=O)OC(C)C)[C@@H](O)C[C@H]1O`: the Potency in assay [1] was 21.1 µM (active); in [9], 16.8 µM (active); in assay [4] it was 26.8 µM (active). Further, the Potency result in assay [5], in assay [6], in assay [7] and in [8] was “inactive” in each case.
On to `COc1cc(-c2ccc(-[n+]3nc(-c4ccccc4)nn3-c3ccc([N+](=O)[O-])cc3)c(OC)c2)ccc1-[n+]1nc(-c2ccccc2)nn1-c1ccc([N+](=O)[O-])cc1`, for which the Potency in assay [1] is 26.6 µM (active); in [9], 29.8 µM (active); in [4], 4.25 µM (active); with Aromatase (Homo sapiens), 26.6 µM (active).
As for `CO[C@H]1C[C@H](O[C@H]2[C@H](C)O[C@@H](O[C@@H]3/C(C)=C/C[C@@H]4C[C@@H](C[C@]5(C=C[C@H](C)[C@@H](C6CCCCC6)O5)O4)OC(=O)[C@@H]4C=C(C)[C@@H](O)[C@H]5OC/C(=C\C=C\[C@@H]3C)[C@]54O)C[C@@H]2OC)O[C@@H](C)[C@@H]1O`, the Potency was 2.66 µM (active) in [1], 2.66 µM (active) in [9], 16.9 µM (active) in [4] and 21.1 µM (active) in [8]. The Potency entry (in [5]; with Aromatase (Homo sapiens)) was “inactive” in each case.
Turning to `CCN(CC)c1ccc(C(=C2C=CC(=[N+](CC)CC)C=C2)c2ccccc2)cc1`, the Potency is 0.335 µM (active) in assay [1]; 0.335 µM (active) in [9]; 4.77 µM (active) in assay [4]; 5.96 µM (active) in [7]; 3.35 µM (active) with Aromatase (Homo sapiens).
`CC(=O)Oc1cc(C)c(OC(C)=O)c2ccccc12`: the figures for the Potency (in assay [1]; in assay [9]; in the assay with Aromatase (Homo sapiens)) were 26.6 µM (active), 23.7 µM (active) and 26.6 µM (active), respectively. Also, the Potency entry in [4], in assay [5], in assay [7] and in [8] was “inactive” throughout.
Regarding `CC(=O)c1ccc2c(c1)N(CCCN1CCN(CCO)CC1)c1ccccc1S2`, the Potency in [1] and in assay [9] was 13.3 µM (active) in each case. Besides, the Potency entry in [4] and in [7] was “inactive” each time.
Consider `CC1(C)S[C@@H]2[C@H](NC(=O)Cc3ccccc3)C(=O)N2[C@H]1C(=O)O`, for which the Potency result in assay [1], in [3], in assay [4], in assay [5], in assay [6] and in assay [7] was “inactive” throughout. For the same molecule, the Potency entry (in [8]; with Aromatase (Homo sapiens)) was “inactive” in each case.
Consider `CCCC(=O)Nc1ncnc2c1ncn2[C@@H]1O[C@@H]2COP(=O)(O)O[C@H]2[C@H]1OC(=O)CCC`, for which the Potency entry (in assay [1]; in [2]; in assay [4]; in assay [8]; in the assay with Aromatase (Homo sapiens)) was “inactive” each time.
Regarding `Nc1nc2[nH]cc(CCc3ccc(C(=O)N[C@@H](CCC(=O)O)C(=O)O)cc3)c2c(=O)[nH]1`, the Potency result in assay [1], in assay [2], in assay [3], in assay [5], in assay [6] and in assay [7] was “inactive” throughout. The Potency result (in assay [8]; with Aromatase (Homo sapiens)) was “inactive” each time.
With `C[C@]12CC[C@@H]3c4ccc(OC(=O)c5ccccc5)cc4CC[C@H]3[C@@H]1CC[C@@H]2O`, the Potency entry (in [1]; in assay [2]; in assay [4]; in assay [8]; in the assay with Aromatase (Homo sapiens)) was “inactive” each time. For the same molecule, in [5], the Potency is 0.0007 µM [inconclusive] (active). Further, the activation in [6] was 82.8% (active).
As to `COc1cc2c(cc1OC)[C@@H](c1ccccc1)CN(C)CC2`, the Potency entry in assay [1], in assay [2], in [4], in [5], in [6] and in [7] was “inactive” throughout. For the same molecule, the Potency result in assay [8] is “inactive”.
Take `C=C1/C(=C\C=C2/CCC[C@]3(C)[C@@H]([C@H](C)OCCC(C)(C)O)CC[C@@H]23)C[C@@H](O)C[C@@H]1O`: the Potency entry (in [1]; in assay [2]; in assay [4]; with Aromatase (Homo sapiens)) was “inactive” each time.
Regarding `NCCCC[C@H](N)C(=O)O`, the Potency result in [1], in assay [3], in assay [4], in assay [5], in assay [6] and in assay [7] was “inactive” each time. Further, the Potency result (in [8]; in the assay with Aromatase (Homo sapiens)) was “inactive” throughout.
Turning to `O=C1/C(=C\c2cccs2)CCC/C1=C\c1cccs1`, the Potency entry (in assay [1]; in [2]; in assay [4]; in assay [8]; with Aromatase (Homo sapiens)) was “inactive” each time. In addition, the Potency in [6] is 26.6 µM (active).
In the case of `CC(=O)Nc1c(I)c(C(=O)N[C@H]2C(O)O[C@H](CO)[C@@H](O)[C@@H]2O)c(I)c(N(C)C(C)=O)c1I` (stereo not given in full), the Potency entry in [1], in [3], in assay [4], in [5], in assay [6] and in [7] was “inactive” in each case. The Potency result (in [8]; in the assay with Aromatase (Homo sapiens)) was “inactive” throughout.
Turning to `C[C@]12CC[C@@H]3c4ccc(OS(=O)(=O)O)cc4CC[C@H]3[C@@H]1CCC2=O`, the Potency entry in assay [1], in assay [2], in [4] and in [8] was “inactive” each time.
Take `CCC[C@@]1(CCc2ccccc2)CC(O)=C([C@H](CC)c2cccc(NS(=O)(=O)c3ccc(C(F)(F)F)cn3)c2)C(=O)O1`: the Potency entry (in assay [1]; in [2]; in [4]; in assay [8]; with Aromatase (Homo sapiens)) was “inactive” in each case.
`CCCCCCCCCCCC(=O)OC[C@@H](O)C1OC[C@H](O)[C@H]1O` (stereo not given in full): the Potency entry (in assay [1]; in [2]; in assay [4]; in assay [8]; in the assay with Aromatase (Homo sapiens)) was “inactive” in each case.
Turning to `FCOC(C(F)(F)F)C(F)(F)F`, the Potency entry in assay [1], in [3], in assay [4], in [5], in assay [6] and in [7] was “inactive” each time. Also, the Potency entry (in assay [8]; with Aromatase (Homo sapiens)) was “inactive” throughout.
